Data on 40 molecules can be found in PubChem BioAssay (NCATS).

SMILES strings stand for the structures. Activity calls are given as the source filed them. Where a call stands in place of a potency, no number is given. Calls come from the whole dose curve; as a rule, active = well fitted inhibition curve with a large enough effect; inconclusive = small, poorly fitted or top-dose-only effect; inactive = flat fitted curve, though single readings scatter.
Potency is the fitted concentration of half-maximal effect.

Sequence of Phosphoglycerate kinase, glycosomal (Trypanosoma brucei brucei) (P07378 whole entry, looked up): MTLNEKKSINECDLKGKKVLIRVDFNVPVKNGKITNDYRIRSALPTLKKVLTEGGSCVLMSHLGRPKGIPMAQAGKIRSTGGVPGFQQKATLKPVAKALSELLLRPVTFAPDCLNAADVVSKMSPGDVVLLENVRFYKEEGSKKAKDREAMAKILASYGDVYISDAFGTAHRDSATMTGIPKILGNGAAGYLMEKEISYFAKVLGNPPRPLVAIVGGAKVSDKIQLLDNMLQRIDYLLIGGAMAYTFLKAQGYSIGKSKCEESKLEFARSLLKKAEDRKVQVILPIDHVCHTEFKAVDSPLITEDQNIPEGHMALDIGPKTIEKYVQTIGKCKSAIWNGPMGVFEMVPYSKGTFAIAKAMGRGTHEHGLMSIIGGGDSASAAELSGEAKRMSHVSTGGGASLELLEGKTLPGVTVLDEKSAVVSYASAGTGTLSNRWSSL

This test concerns the target Phosphoglycerate kinase, glycosomal (Trypanosoma brucei brucei) (UniProt P07378). Kind of test: qHTS Validation Assay to Find Inhibitors of Phosphoglycerate Kinase (AID 504547). As to conditions: enzymatic PGK inhibition, coupled luminescence read-out; series mostly up to 57.5 µM. The source says: NIH Molecular Libraries Probe Production Network [MLPCN]
NIH Chemical Genomics Center [NCGC]
PI Name: Malcolm Walkinshaw, University of Edinburgh
Several species of the Trypanosomatidae family of parasitic protozoans cause a spectrum of diseases
throughout the tropical and subtropical world. Sleeping sickness, caused by two subspecies of Trypanosoma brucei, is endemic to areas of sub-Saharan Africa, while Chagas disease, a manifestation of Trypanosoma cruzi infection, is prevalent throughout Central and South America. In addition, many species of Leishmania are responsible for a range of cutaneous and visceral diseases, causing ulcers, destructive lesions and kalaazar, a lethal infection of the viscera. Collectively, these organisms infect 30 million people worldwide (~500 million live in endemic areas), and account for ~130,000 deaths annually. Given their debilitating and prevalent nature, trypanosomatid parasites impose a heavy medical, economic and social burden on entire populations, primarily in the developing world. The problem is further exacerbated by the fact that existing treatments have progressed little in the past 50 years, and current drugs show high toxicity and poor efficacy.
Blood-stream stages of T. brucei are entirely dependent on glycolysis as a source of ATP, and the tricarboxylic acid cycle and oxidative phosphorylation are both repressed. Glycolysis in axenically cultured T. cruzi, representing the intracellular pathogenic stage, is also essential for these parasites. […] Previous studies have shown that the glycolytic enzyme, phosphoglycerate kinase (PGK), is a viable target for drugs to kill these parasites.
NCGC Assay Protocol Summary:
Briefly, 3ul of substrate/PGK buffer (columns 1,2,5-48) are dispensed into Greiner white solid bottom 1536-well assay plates; columns 3-4 receive only TEA buffer as 0x PGK controls. Compounds are then transferred via Kalypsys pin tool equipped with 1536-pin array (10nl slotted pins, V&P Scientific, San Diego, CA). Following addition of compound, 1ul of GAPDH (100nM final concentration, all columns) is added to initiate the reaction (this upstream coupling enzyme is necessary for in-well production of PGK substrate, 1,3-bisphosphoglycerate (1,3-BPG), which is unstable and not commercially available). The plates are then incubated at room temperature for 60 minutes. Kinase-Glo Plus reagent is added (2ul) and plates incubated for 10 minutes, before being transferred to a ViewLux high-throughput CCD imager (PerkinElmer) wherein single end-point measurements of luminescence are acquired using a clear filter. All reagents are diluted in an assay buffer consisting of 100mM TEA (pH 7.6), 5mM MgCl2 and 0.01% Tween-20.
In the case of `O=C(N[C@@H](Cc1ccccc1)C(=O)CCl)OCc1ccccc1`, the Potency result is “inactive”.

Regarding `Cc1nc(N=Nc2ccc(S(=O)(=O)O)cc2S(=O)(=O)O)c(COP(=O)(O)O)c(C=O)c1O`, the Potency entry is “inactive”. The value for `N[C@H]1CONC1=O` was “inactive”; that for `CCn1c(=O)[nH]c2cc(Cl)c(Cl)cc21` was “inactive”; that for `NOCC(=O)O` was “inactive”. The value for `CC(N)=O` was “inactive”. As to `COc1ccccc1N1CCN(CCN(C(=O)c2ccc(F)cc2)c2ccccn2)CC1`, the Potency result was “inactive”. For `NCC(O)c1ccc(O)c(O)c1` (stereo not given) the value was 4780 nM (active); for `O=C(c1ccc2c(c1)OCCO2)N1CCCCC1`, “inactive”. The value for `O=C(O)C1CCCNC1` (stereo not given) was “inactive”; that for `Cn1cc(C(F)(F)F)nc1-c1ccc(OCC(O)CNCCOc2ccc(O)c(C(N)=O)c2)cc1` (stereo not given) was “inactive”; that for `Oc1cc(O)c2c(c1)O[C@H](c1ccc(O)c(O)c1)[C@@H](O)C2` was “inactive”. The value for `NC[C@@H]1O[C@H](c2ccccc2)Cc2c1ccc(O)c2O` was “inactive”. As for `N#Cc1cc2nc(O)c(O)nc2cc1[N+](=O)[O-]`, the Potency result was “inactive”.

On to `Oc1ccc(/C=C/c2ccc(/C=C/c3ccc(O)cc3)c(Br)c2)cc1`, for which the Potency result was “inactive”. The value for `CCN(c1nc(N)c(C(=O)N=C(N)N)nc1Cl)C(C)C` was “inactive”. The value for `CSC(=N)N` was “inactive”.

Turning to `CC(C)C[C@H](NC(=O)C1OC1C(=O)O)C(=O)NCCCCN=C(N)N` (stereo not given in full), the Potency entry was “inactive”. For `Cn1ccnc1` the value was “inactive”; for `CN(C)C(=O)/N=N/C(=O)N(C)C`, “inactive”. `O=C(O)C1=CC(=C(c2ccc(O)c(C(=O)O)c2)c2ccc(O)c(C(=O)O)c2)C=CC1=O`: the Potency was 75.7 nM (active). As to `C/C(=C\c1ccc(C(=O)O)cc1)c1ccc2c(c1)C(C)(C)CCC2(C)C`, the Potency entry was “inactive”. With `CC(C)NC[C@H](O)COc1ccc(CC(N)=O)cc1`, the Potency result was “inactive”. For `NCCNS(=O)(=O)c1cccc2c(Cl)cccc12` the value was “inactive”. For `Nc1ncnc2c1nc(Br)n2C1OC2COP(=O)(O)O[C@@H]2C1O` (stereo not given in full) the value was “inactive”; for `N[C@@H](CCC(=O)N[C@H](CSN=O)C(=O)NCC(=O)O)C(=O)O`, “inactive”.

As to `CC(C)(C)NCC(O)COc1cccc2[nH]c(=O)[nH]c12` (stereo not given), the Potency entry is “inactive”. For `COc1ccc(C(=O)NCc2cccnc2)cc1C(=O)NCc1cccnc1` the value was “inactive”; for `Cc1cccc(C)c1OCC(N)C(C)C` (stereo not given), “inactive”. For `O=C(O)c1cc2cc(F)ccc2[nH]1` the value was “inactive”. For the molecule `CCCCCCCCCCCCCCCCCCOC[C@H](COP(=O)([O-])OCC[N+](C)(C)C)OC`, the Potency entry was “inactive”. For `Nc1nc2[nH]c(=O)cnc2c(=O)[nH]1` the value was “inactive”. For `N=C(N)c1ccc(N)cc1` the value was “inactive”; for `CCC1(O)CC2CN(CCc3c([nH]c4ccccc34)[C@@](C(=O)OC)(c3cc4c(cc3OC)N(C=O)C3[C@]45CCN4CC=C[C@@](CC)([C@@H](OC(C)=O)[C@]3(O)C(=O)OC)[C@H]45)C2)C1` (stereo not given in full), “inactive”. The value for `CNCCNS(=O)(=O)c1cccc2cnccc12` was “inactive”; that for `CC1CNCCN1S(=O)(=O)c1cccc2cnccc12` (stereo not given) was “inactive”; that for `CC(=O)NNC(=O)N1Cc2ccccc2Oc2ccc(Cl)cc21` was “inactive”. As for `O=C(O)/C=C/c1cnc[nH]1`, the Potency result is “inactive”. For `COc1ccc(CCN(C)CCc2ccc(OC)c(OC)c2)cc1OC` the value was “inactive”. For `NC(Cc1cccc(-c2ccccc2CP(=O)(O)O)c1)C(=O)O` (stereo not given) the value was “inactive”.
